Drawing on PubChem BioAssay AID602365 (National Center for Advancing Translational Sciences (NCATS), 2012), this text covers Potency for 40 compounds.

Each structure is given as a SMILES string. Records with an inconclusive call do not appear. Calls of active or inactive are those of the source. The call rests on the fitted dose curve; in most records, active means well fitted inhibition curve with a large enough effect; inconclusive means small, poorly fitted or top-dose-only effect; inactive means flat fitted curve, though single readings scatter.

The assay deals with Luciferin 4-monooxygenase (Photinus pyralis) (UniProt P08659). The assay can be described thus: FLuc inhibitory activity for the follow-up compounds in a biochemical assay with 1mM D-luciferin. The conditions noted are these: purified FLuc, luminescence; series mostly up to 57.5 µM. An excerpt: NCGC Assay Overview: Firefly (Photinus pyralis) luciferase is one of the most commonly used transcriptional reporters. It is considered one of the more dynamically responsive reporters - that is, responsive to changes in reporter transcription - as it requires no post-translational modifications and is enzymatically active directly after protein synthesis (Wood, 1998). With no endogenous expression in mammalian cells and without the requirement of external excitation, it offers very little background signal, thus generally providing excellent signal to background for most assays. Previous profiling work to determine the prevalence of compounds that affect FLuc enzymatic activity (PubChem AID 411) identified that ~3% of the MLSMR library (then at ~72K) inhibited FLuc. […] Of the compounds identified in this profile that inhibited FLuc, 151 compounds were selected for further analysis, in an effort to better understand their mode of inhibiting FLuc. The assay described here was to determine the activity of the compounds in a FLuc assay that contained a KM concentration of ATP and a high concentration (1mM) of D-luciferin.
Luciferin 4-monooxygenase (Photinus pyralis), sequence (P08659 whole entry, looked up): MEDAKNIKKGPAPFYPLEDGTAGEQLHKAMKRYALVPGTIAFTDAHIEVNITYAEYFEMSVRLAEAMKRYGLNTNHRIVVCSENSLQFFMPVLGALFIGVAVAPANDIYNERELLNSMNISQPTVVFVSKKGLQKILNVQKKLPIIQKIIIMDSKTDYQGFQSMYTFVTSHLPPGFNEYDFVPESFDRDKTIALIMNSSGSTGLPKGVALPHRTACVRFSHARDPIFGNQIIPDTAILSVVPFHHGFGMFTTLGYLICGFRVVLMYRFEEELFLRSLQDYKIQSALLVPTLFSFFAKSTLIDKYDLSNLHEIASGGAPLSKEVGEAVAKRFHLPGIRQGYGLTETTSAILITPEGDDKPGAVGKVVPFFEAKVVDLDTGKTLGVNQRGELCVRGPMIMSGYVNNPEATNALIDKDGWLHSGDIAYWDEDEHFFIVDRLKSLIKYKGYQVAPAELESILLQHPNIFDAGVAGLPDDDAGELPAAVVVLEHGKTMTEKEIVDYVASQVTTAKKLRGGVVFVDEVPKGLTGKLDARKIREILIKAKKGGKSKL
NCGC Assay Protocol Summary: Reagents: 50mM Tris acetate, pH 7.5; 10mM Mg acetate; 1mM D-luciferin (Sigma #L9504); 10uM ATP; 0.01% Tween-20; 0.05% BSA; 10nM P. pyralis luciferase (Sigma #L9506) Control compounds used were two known firefly luciferase inhibitors (3-(5-(3-chlorophenyl)-1,2,4-oxadiazol-3-yl)benzoic acid and 5-(2-fluorophenyl)-3-phenyl-1,2,4-oxadiazole), and DMSO. Three microliters containing firefly luciferase substrates in buffer (final concentrations: 50mM Tris acetate, pH 7.5, 10mM Mg acetate, 0.01% Tween-20, 0.05% BSA, 1mM D-luciferin, 10uM ATP) are dispensed into each well of a Greiner white, solid-bottom 1536-well format plate using a flying reagent dispenser (FRD). These assay plates were then treated with 23nL of compound or DMSO using a Kalypsys pin tool, which allows for delivery of a 12-point intraplate titration of each compound to the assay plate (quantitative HTS), with a final compound concentrations ranging from approximately ~60uM to 0.3nM. One microliter of firefly luciferase in […] Tris-acetate buffer was then delivered by FRD to each well for a final enzyme concentration of 10nM. Luciferase activity was then measured using a ViewLux CCD imager (PerkinElmer), with an average exposure time of 2-30 seconds (2X binning, medium/high gain).
As for `O=C(O)c1ccc(NC(=O)c2cccc(NC(=O)c3cccs3)c2)cc1`, the Potency is 32.6 µM (active).
As to `O=C(O)c1cccc(NC(=O)c2cccc(S(=O)(=O)N3CCc4ccccc43)c2)c1`, the Potency result is “inactive”.
Next, `O=C(O)c1ccc(NC(=O)c2cc(S(=O)(=O)N3CCCCC3)c(Cl)cc2Cl)cc1`: “inactive”; `Nc1cccc(-c2nc3ccc(N)cc3s2)c1`: 2.59 µM (active); `COc1ccc(-c2nc3ccccc3s2)cc1O`: 0.651 µM (active).
Consider `CN(C)c1cccc(C(=O)Nc2ccc(-c3nc4ccccc4s3)cc2)c1`, for which the Potency was 18.3 µM (active).
Regarding `CCOc1ccc(C(=O)Nc2ccccc2C(=O)O)cc1`, the Potency is 3.66 µM (active).
As to `COc1ccccc1C(=O)Nc1ccc(C(=O)O)cc1`, the Potency result was “inactive”.
As to `O=C(O)c1cccc(NC(=O)c2ccc(Cl)c(S(=O)(=O)N3CCCCCC3)c2)c1`, the Potency was 3.26 µM (active).
In the case of `CCCOc1cccc(C(=O)Nc2ccc(-c3nc4ccccc4s3)c(Cl)c2)c1`, the Potency result was “inactive”.
As to `Nc1ccc(-c2nc3ccc(N)cc3s2)cc1`, the Potency was 1.83 µM (active).
For the compound `O=C(Nc1ccccc1C(=O)O)c1cccc(NC(=O)c2ccco2)c1`, the Potency was 20.6 µM (active).
As to `O=C(Nc1ccccc1C(=O)O)c1ccc(Cl)c(S(=O)(=O)N2CCOCC2)c1`, the Potency was 18.3 µM (active).
Next, `O=C(Nc1cccc(-c2nc3ccccc3s2)c1)c1cc(-n2cnnc2)ccc1Cl`: 8.19 µM (active); `O=C(Nc1ccccc1C(=O)O)c1ccc(NC(=O)C2CC2)cc1`: 4.11 µM (active); `O=C(Nc1ccccc1C(=O)O)c1ccc(NC(=O)C2CCCO2)cc1` (stereo not given): 20.6 µM (active).
Turning to `Cc1cccc(C(=O)Nc2ccc(-c3nc4ccccc4s3)cc2Cl)c1`, the Potency result is “inactive”.
Consider `Nc1ccc(-c2nc3cc(N)ccc3s2)cc1`, for which the Potency was 18.3 µM (active).
In the case of `Cc1ccc(C(=O)Nc2cccc(C(=O)O)c2)cc1S(=O)(=O)N1CCOCC1`, the Potency was 16.3 µM (active).
On to `CCOc1ccc2nc(NC(=O)c3ccccc3)sc2c1`, for which the Potency was 1.46 µM (active).
`Cc1ccc2sc(-c3ccc(NC(=O)c4cc(-n5cnnc5)ccc4Cl)cc3)nc2c1`: the Potency is 18.3 µM (active).
On to `Nc1ccc2nc(-c3ccccc3)sc2c1`, for which the Potency is 0.919 µM (active).
In the case of `CCOc1ccc2nc(NC(=O)c3ccoc3C)sc2c1`, the Potency was 2.91 µM (active).
With `COc1ccc2nc(NC(=O)C3CCN(S(=O)(=O)c4cccnc4)CC3)sc2c1`, the Potency result was “inactive”.
For the compound `COc1ccc(NS(=O)(=O)c2cccc(C(=O)Nc3ccccc3C(=O)O)c2)cc1`, the Potency result was “inactive”.
Take `Cc1cccc(NS(=O)(=O)c2cccc(C(=O)Nc3cccc(C(=O)O)c3)c2)c1`: the Potency entry is “inactive”.
In the case of `O=C(Cc1ccccc1)Nc1ccc(C(=O)Nc2ccccc2C(=O)O)cc1`, the Potency is 20.6 µM (active).
For `COc1cc(OC)cc(-c2nc3ccccc3s2)c1`, the Potency was 18.3 µM (active).
On to `Cc1ccc(C(=O)Nc2cccc(C(=O)O)c2)cc1S(=O)(=O)N1CCCC1`, for which the Potency was 4.61 µM (active).
For the compound `Nc1ccccc1-c1nc2ccccc2s1`, the Potency is 18.3 µM (active).
`COc1cc(OC)cc(C(=O)Nc2ccccc2-c2nc3ccccc3s2)c1`: the Potency result is “inactive”.
For the compound `COc1ccc2nc(NC(=O)c3ccc(NS(=O)(=O)c4cccs4)cc3)sc2c1`, the Potency was 18.3 µM (active).
For `Cc1ccc2nc(-c3ccc(N)cc3)sc2c1`, the Potency was 0.517 µM (active).
Turning to `CC(C)c1ccc(-c2nc3ccccc3s2)cc1`, the Potency was 0.183 µM (active).
With `C/C(=N\NC(=O)c1ccccc1NC(=O)c1ccc(Cl)cc1)c1ccncc1`, the Potency is 0.0517 µM (active).
Consider `COc1ccc(CC(=O)Nc2ccc(-c3nc4ccccc4s3)c(C)c2)cc1`, for which the Potency entry was “inactive”.
Turning to `COc1ccc(C(=O)Nc2ccccc2C(=O)Nc2ccc(C(=O)O)cc2)cc1`, the Potency is 8.19 µM (active).
Take `CCn1c(C)nc2cc(-c3nc4n(n3)Cc3ccccc3-4)ccc21`: the Potency is 0.163 µM (active).
`COc1ccc2nc(NC(=O)c3ccc(S(=O)(=O)N4CCCC(C)C4)cc3)sc2c1` (stereo not given): the Potency result is “inactive”.
Next, `Cc1c(NC(=O)c2cc(-n3cnnc3)ccc2Cl)cccc1-c1nc2ccccc2s1`: 0.919 µM (active).
